The values below come from PubChem BioAssay (NCATS).

A number with no mark means an inactive call. Results filed as inconclusive are left out. Activity calls are given as the source filed them. Unless noted, calls come from the whole dose curve; as a rule, active = well fitted cell-killing curve with a large enough effect; inconclusive = small, poorly fitted or top-dose-only effect; inactive = flat fitted curve, though single readings scatter.

Assay [1] can be described thus: Cell Viability - LYMP2-025 (AID 976).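 Note: series mostly up to about 92 µM; plate controls were DMSO only for no effect and tetraoctylammonium bromide control for full effect.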 The method, boiled down: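 Acute cytotoxicity is scored as a concentration-dependent fall in intracellular ATP, measured by luciferase luminescence, in human lymphoblastoid LYMP2-025 cells exposed to compound for 24 hours at 37 C. AC50 values come from standard Hill fits.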
The nature of assay [2]: Cell Viability - LYMP2-002 (AID 977).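 Note: series mostly up to about 92 µM; compound exposure lasted 24 h at 37 °C; plate controls were DMSO only for no effect and 92 µM tetraoctylammonium bromide for full effect.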 The method, boiled down:
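In this qHTS viability screen, 2500 human lymphoblastoid cells per well receive compound for 24 hr at 37 C, and luciferase-based ATP luminescence gives the viability signal. Tetraoctylammonium bromide serves as positive control.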

A short description of assay [3]: Cell Viability - LYMP2-007 (AID 979).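 Note: cells exposed to compound for 24 h before reading; 0% = DMSO only and the negative end = 92 µM tetraoctylammonium bromide; nearly all actives have a fitted effect of over 60% in size.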 The method, boiled down: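 Cells are seeded at 2500 per well and rested 5 hr. Compounds are then added over a concentration series for 24 hr at 37 C. CellTiter-Glo is added for 30 min at room temperature before luminescence reading.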
The nature of assay [4]: Cell Viability - LYMP2-008 (AID 980). Note: % is set by controls: 0 for no effect and ±100 for the full control effect; nearly all actives have a fitted effect of over 60% in size. The method, boiled down:
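Cells seeded at 2500/well and rested 5 hr at 37 C; compounds added over a concentration range and incubated 24 hr at 37 C; CellTiter-Glo added, 30 min at room temperature; luminescence read and AC50 fitted with Hill model.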

A short description of assay [5]: Cell Viability - LYMP2-010 (AID 981). Note: % is set by controls: 0 for no effect and ±100 for the full control effect; nearly all actives have a fitted effect of over 55% in size. The method, boiled down: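 Steps: seed 2500 LYMP2-010 cells per well; incubate 5 hr at 37 C; add compound; incubate 24 hr at 37 C; add CellTiter-Glo, wait 30 min at room temperature; read luminescence. Concentration-response fitted to Hill equation for AC50.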
Assay [6] can be described thus: Cell Viability - LYMP2-012 (AID 982).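 Note: cellular ATP by luciferase luminescence where a drop means cytotoxicity; cells exposed to compound for one day before reading; 0% = DMSO only and full loss = 92 µM tetraoctylammonium bromide; nearly all actives have a fitted effect of over 55% in size.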
Assay [7] is described as follows: Cell Viability - LYMP2-014 (AID 983).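 Note: series mostly up to about 92 µM; plate controls were DMSO only for no effect and 92 µM tetraoctylammonium bromide for full effect; nearly all actives have a fitted effect of over 50% in size.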 The method, boiled down:
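Cells are plated at 2500/well and left 5 hr at 37 C. Compounds are added across a concentration range and incubated 24 hr at 37 C in complete medium. CellTiter-Glo is added, and luminescence is read after 30 min at room temperature.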

Assay [8] in a line: Cell Viability - LYMP2-016 (AID 984). Note: % is set by controls: 0 for no effect and ±100 for the full control effect; nearly all actives have a fitted effect of over 55% in size. Put shortly: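 Concentration-dependent ATP depletion measured in LYMP2-016 lymphoblastoid cells, 24 h, 37 C; luciferase-based luminescent detection; Hill-equation AC50.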
Assay [9] is described as follows: Cell Viability - LYMP2-018 (AID 985).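 Note: compound exposure lasted 24 hr at 37 °C; plate controls were DMSO only for no effect and tetraoctylammonium bromide at 92 µM for full effect; nearly all actives have a fitted effect of over 50% in size.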 The method, boiled down: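 Seed 2500 lymphoblastoid cells per well, incubate 5 hr at 37 C, add compound and incubate 24 hr at 37 C, add CellTiter-Glo, wait 30 min at room temperature, then read luminescence.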
A short description of assay [10]: Cell Viability - LYMP2-020 (AID 986).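 Note: series mostly up to about 92 µM; plate controls were DMSO only for no effect and tetraoctylammonium bromide at 92 µM for full effect; nearly all actives have a fitted effect of over 55% in size.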 Put shortly: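 Seed 2500 cells per well and incubate 5 hr at 37 C. Add compounds at a concentration series and incubate 24 hr at 37 C. Add CellTiter-Glo, wait 30 min at RT, read luminescence, and fit a Hill curve for AC50.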
Assay [11] in a line: Cell Viability - LYMP2-022 (AID 987). Put shortly: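 Cells were seeded at 2500 per well, rested 5 hr at 37 C, and treated with titrated compounds for 24 hr at 37 C. Cellular ATP was then quantified by luciferase luminescence, and AC50 values were derived from Hill-modelled concentration-response curves.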
Assay [12] can be described thus: Cell Viability - LYMP2-024 (AID 988).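 Note: plate controls were DMSO only for no effect and 92 µM tetraoctylammonium bromide for full effect; nearly all actives have a fitted effect of over 60% in size.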 The method, boiled down:
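qHTS cytotoxicity, human lymphoblastoid line, complete medium; 24 h cpd treatment, 37 C; CellTiter-Glo ATP luminescence readout; tetraoctylammonium bromide positive control; AC50 via Hill fit.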

Assay [13] is described as follows: Cell Viability - LYMP1-002 - Assay at 24 hr (AID 993). Note: % is set by controls: 0 for no effect and ±100 for the full control effect. The method, boiled down: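 Acute toxicity is measured as concentration-dependent loss of cellular ATP in a human lymphoblastoid line (Coriell LYMP1-002) after 24 h treatment in complete medium. ATP is quantified by luciferase luminescence and AC50 derived by Hill modelling.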
The nature of assay [14]: Cell Viability - LYMP1-002 - Assay at 40 hr (AID 994).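 Note: 0% = DMSO only and full inhibition = 92 µM tetraoctylammonium bromide; nearly all actives have a fitted effect of over 60% in size.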 Put shortly: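 Cells are plated at 2500 per well and rested 5 hr at 37 C. Compounds are added and incubated 40 hr at 37 C. CellTiter-Glo reagent is added for 30 min at room temperature before luminescence is read.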
Assay [15] can be described thus: qHTS Assay for Identification of Small Molecule Inducers of Hypoxia Response (AID 2120; active = well fitted curve in the direction sought with a large enough effect in the signal ratio, with a control signal flat, not every such curve was filed as active; the % refers to the signal ratio; note: 0% is about no effect). The method, boiled down: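 Cell-based qHTS for reporter induction: hypoxia response element controlled beta-lactamase in ME-180 cells. Compounds incubated 17 h at 37 degrees C; activity from blue/green (460/530 nm) ratio, inducers ranked by AC50.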
The target of assay [16] is Estrogen receptor (Homo sapiens) (UniProt P03372). The assay can be described thus: qHTS assay for small molecule agonists of estrogen receptor alpha signaling (AID 588514; calls by dose curve; note: nearly all actives have a fitted effect of over 70% in size; note: potency is the fitted concentration of half-maximal effect;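 for activation: 0% = vehicle only and 100% = reference agonist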). The method, boiled down: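 Efficacy is expressed against 20 nM 17-beta-estradiol (100%) and DMSO basal (0%); EC50 from Hill equation. Assay: beta-lactamase reporter in ER-alpha-UAS-bla HEK 293 cells, 18 h compound incubation, CCF4 detection.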
Chain of Estrogen receptor (Homo sapiens) (P03372 whole entry, looked up): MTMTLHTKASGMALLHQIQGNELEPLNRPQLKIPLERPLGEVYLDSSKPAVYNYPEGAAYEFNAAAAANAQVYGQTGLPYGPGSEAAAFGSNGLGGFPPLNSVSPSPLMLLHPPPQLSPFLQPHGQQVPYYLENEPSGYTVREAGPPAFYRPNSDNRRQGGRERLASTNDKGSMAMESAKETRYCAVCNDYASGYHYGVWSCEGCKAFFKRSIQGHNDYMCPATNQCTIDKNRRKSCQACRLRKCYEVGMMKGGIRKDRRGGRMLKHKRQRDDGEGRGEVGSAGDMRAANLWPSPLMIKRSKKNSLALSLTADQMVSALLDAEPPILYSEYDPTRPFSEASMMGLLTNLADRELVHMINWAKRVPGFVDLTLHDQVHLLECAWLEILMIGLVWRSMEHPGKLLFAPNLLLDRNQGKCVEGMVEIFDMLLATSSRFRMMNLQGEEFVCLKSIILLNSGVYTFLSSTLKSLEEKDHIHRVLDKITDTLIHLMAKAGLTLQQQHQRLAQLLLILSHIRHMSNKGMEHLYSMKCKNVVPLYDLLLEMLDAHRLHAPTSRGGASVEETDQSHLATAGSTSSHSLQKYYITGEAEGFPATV
On the technique in general: qHTS replaces the single test concentration by a dilution series.

A short description of assay [17]: Cell Viability - LYMP2-006 (AID 978). The method, boiled down:
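In this cytotoxicity screen, the human lymphoblastoid line grew in complete medium with test compounds for 24 hr at 37 C. Cellular ATP served as the viability signal.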

The nature of assay [18]: Cell Viability - LYMP2-026 (AID 989). Note: % is set by controls: 0 for no effect and ±100 for the full control effect; nearly all actives have a fitted effect of over 50% in size. Put shortly:
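Cells are seeded at 2500 per well and held 5 hr at 37 C. Compounds are added in concentration series for 24 hr, then CellTiter-Glo reagent is applied and luminescence read.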

The target in assay [19] is Androgen receptor (Homo sapiens) (UniProt P10275). The assay can be described thus: qHTS assay for small molecule agonists of androgen receptor signaling (AID 588515; active = well fitted curve in the direction sought with a large enough effect in the signal ratio, with a control signal flat; the % refers to the signal ratio; note: % is set by controls: 0 for no effect and ±100 for the full control effect). The conditions noted are these: AR-UAS-bla HEK293, beta-lactamase ratio, agonist 16 h; active compounds read high. Put shortly:
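Stimulation of an AR-responsive β-lactamase reporter in GripTite HEK293 cells was measured after 16 h compound exposure at 37 °C, via CCF4 fluorescence after 2 h RT. EC50 from Hill fits, normalized to R1881 at 30 nM.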

Chain of Androgen receptor (Homo sapiens) (P10275 whole entry, looked up): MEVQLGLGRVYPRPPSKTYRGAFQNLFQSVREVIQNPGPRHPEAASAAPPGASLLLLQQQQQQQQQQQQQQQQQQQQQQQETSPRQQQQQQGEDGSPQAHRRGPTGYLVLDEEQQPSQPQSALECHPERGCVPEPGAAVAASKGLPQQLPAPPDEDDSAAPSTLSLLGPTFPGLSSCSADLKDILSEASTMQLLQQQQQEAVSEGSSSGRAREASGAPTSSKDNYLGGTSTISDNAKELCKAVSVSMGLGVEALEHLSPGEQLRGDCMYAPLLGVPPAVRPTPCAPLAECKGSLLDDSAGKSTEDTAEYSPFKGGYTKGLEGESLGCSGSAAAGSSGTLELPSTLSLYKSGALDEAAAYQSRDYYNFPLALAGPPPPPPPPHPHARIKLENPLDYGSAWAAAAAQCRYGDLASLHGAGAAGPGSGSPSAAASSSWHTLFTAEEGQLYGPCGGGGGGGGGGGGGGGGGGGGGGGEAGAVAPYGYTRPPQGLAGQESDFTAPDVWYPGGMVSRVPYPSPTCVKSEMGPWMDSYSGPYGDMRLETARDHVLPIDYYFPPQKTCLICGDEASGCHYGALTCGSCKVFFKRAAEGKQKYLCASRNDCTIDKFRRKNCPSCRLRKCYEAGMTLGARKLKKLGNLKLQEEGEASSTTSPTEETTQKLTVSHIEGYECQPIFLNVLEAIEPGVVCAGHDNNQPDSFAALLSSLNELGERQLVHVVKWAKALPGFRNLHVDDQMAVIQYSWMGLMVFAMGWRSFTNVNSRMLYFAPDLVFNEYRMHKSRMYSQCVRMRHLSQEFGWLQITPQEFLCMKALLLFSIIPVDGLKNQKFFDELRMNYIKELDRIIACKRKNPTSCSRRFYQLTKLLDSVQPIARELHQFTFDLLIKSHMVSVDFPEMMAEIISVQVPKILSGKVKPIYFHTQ

Turning to `NC(=O)NC(N)=O`, the Potency result in [1], in assay [2], in [3], in assay [4], in assay [5] and in [6] was “inactive” throughout. The Potency entry in assay [7], in assay [8], in assay [9], in [10], in [11] and in [12] was “inactive” each time. Further, the Potency result in [13], in assay [14] and in assay [16] was “inactive” in each case. Also, in assay [15], the result was inactive.
Consider `CC(=O)CC(C)C`, for which the Potency entry in assay [1], in assay [2], in assay [17], in [3], in assay [4] and in [5] was “inactive” each time. Further, the Potency result in [6], in [7], in assay [8], in assay [9], in assay [10] and in assay [11] was “inactive” each time. Moreover, the Potency entry in assay [12] and in assay [14] was “inactive” each time. The outcome in assay [18] and in assay [15] was inactive. Moreover, the activation in [19] was 2.1%.
Take `Cc1cc(C)cc([N+](=O)[O-])c1`: the Potency entry in assay [1], in assay [2], in [17], in assay [3], in [4] and in [5] was “inactive” throughout. Moreover, the Potency result in assay [6], in assay [7], in [9], in assay [10], in assay [11] and in assay [12] was “inactive” each time. In addition, the Potency result in assay [13], in assay [14] and in assay [16] was “inactive” throughout. Besides, the outcome in assay [18] and in assay [15] was inactive.
For the compound `CC(=O)c1cc(C)oc1C`, the Potency entry in [1], in assay [2], in assay [17], in assay [3], in assay [4] and in assay [5] was “inactive” in each case. Besides, the Potency result in assay [6], in [7], in assay [8], in assay [9], in assay [10] and in assay [11] was “inactive” in each case. Moreover, in assay [13], the Potency result was “inactive”. The outcome in [18] and in [15] was inactive. Further, the activation in [19] was -1.32%.
Take `Oc1cccc(Nc2ccccc2)c1`: the Potency entry in assay [1], in [2], in assay [17], in [3], in assay [4] and in assay [6] was “inactive” each time. Besides, the Potency result in [9], in assay [10], in [11], in assay [12], in assay [13] and in assay [14] was “inactive” throughout. For the same compound, the call in [18] and in [15] was inactive. The Potency in assay [16] was 25.1 µM (active).
Turning to `O=C(O)CNC(=O)c1ccc(CO)o1`, the Potency entry in assay [1], in [2], in assay [3], in [4], in assay [5] and in [6] was “inactive” throughout. Further, the Potency entry in assay [7], in assay [8], in assay [9], in assay [10], in [11] and in assay [12] was “inactive” each time. The Potency entry in [13], in assay [14] and in [16] was “inactive” each time. Also, the compound was classed as inactive in [18] and in assay [15].
For the compound `Nc1cccc(O)c1`, the Potency entry in assay [1], in assay [2], in assay [3], in [4], in assay [5] and in [6] was “inactive” in each case. Further, the Potency entry in assay [7], in assay [10], in assay [12], in [13] and in [16] was “inactive” each time. The compound was classed as inactive in assay [15].
For the compound `CC#N`, the Potency entry in [1], in assay [2], in assay [17], in assay [3], in assay [4] and in [5] was “inactive” throughout. The Potency entry in assay [6], in assay [7], in assay [8], in assay [10], in assay [11] and in [12] was “inactive” each time. In addition, the Potency entry in assay [13], in [14] and in assay [16] was “inactive” throughout. In addition, the compound was classed as inactive in [18] and in assay [15].
With `O=Cc1c(Cl)cccc1Cl`, the Potency entry in [2], in [17], in assay [3], in assay [4], in assay [5] and in assay [6] was “inactive” each time. Besides, the Potency entry in assay [8], in assay [9], in [10], in assay [11], in [12] and in assay [13] was “inactive” in each case. Besides, the Potency entry in [14] and in assay [16] was “inactive” in each case. Besides, the outcome in [18] and in [15] was inactive.
`O=[N+]([O-])c1ccc(CCO)cc1`: the Potency entry in assay [3], in assay [13], in assay [14] and in assay [16] was “inactive” in each case. In assay [15], the outcome was inactive.
